Screening results deposited in PubChem BioAssay by several laboratories.
AI-2 QS mod: Vibrio harveyi AI-2 quorum sensing modulators, primary screen, JMH597 strain, luminescence/OD600 ratio; hit rate 0.4% among 300,000; AID 2094, 2009; activity change, % at 7.5 µM; Vibrio harveyi JMH597 AI-2 luminescence/OD600 ratio, 9 h; hits give low values; strain lacks LuxN and CqsS sensors; 0 = neutral-control median; in the data active means activity change below about -75%, passing the limit was not always enough;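 further: luminescence divided by OD600 gain over 9 h not by final OD600 alone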
Tat export inh: E. coli Tat export inhibitors, primary screen, MC4100, TorA-mCherry reporter, fluorescence, single point. AID 488895, 2010. inhibition, % at 10 µM. hit rate 0.036% among 340,000;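 active means mean replicate inhibition at least 50% and at least half of replicates individually reaching 50%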;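 further: exported cargo escapes ClpAP degradation while cytoplasmic cargo is degraded and loses fluorescence; 0% = median of neutral control wells and 100% = median of NaSCN control wells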
AddAB inh: growth inhibition of E. coli expressing H. pylori AddAB, primary screen, AddAB inhibitor project, absorbance; hit rate 0.29% among 330,000; inhibition, % at 11.9 µM; in the data active means inhibition above about 12%;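 further: 0% = vehicle wells of infected cells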
E coli growth-1: E. coli V3065 growth inhibition, primary screen, counter-screen for AddAB inhibitor project, absorbance, OD600; hit rate 0.27% among 330,000; inhibition, % at 11.9 µM; AID 449728, 2010; 18 h;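 active means inhibition above the campaign's mean inhibition across all tested compounds plus 3 SD, cut at about 9.9% in these data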;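 further: uninfected addAB+ strain grown without phage in ampicillin broth; 0% = DMSO wells and 100% = ciprofloxacin 0.95 µg/ml wells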
E coli growth-2: E. coli growth inhibition, primary screen, OD600; hit rate 0.21% among 330,000; Escherichia coli growth, 23 h; hits give low values; OD600 absorbance (no concentration beside the values);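 active means OD600 absorbance below the run mean of sample wells minus 3.6 SD, in any replicate, cut at about 0.56 in these data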
phage Ecoli inh: growth loss of phage-infected E. coli, primary screen, RecBCD inhibitor project, absorbance, with phage, HTS; hit rate 0.26% among 360,000; inhibition, % at 11.9 µM; in the data active means inhibition above about 11%
Active calls of the source: *. This is a sample that favours compounds with a hit; in the whole collection about 0.79% have one here.

For COc1ccc(N=C2SC(=Cc3ccc(C)s3)C(=O)N2CC(C)C)cc1 the results were E coli growth-2 0.73.
OC(c1cc(C(F)(F)F)nc2c(C(F)(F)F)cccc12)C1CCCCN1 (configuration not stated) was read as Tat export inh 1, AddAB inh -2, E coli growth-1 1, E coli growth-2 0.42* and phage Ecoli inh 6.
O=C(OCc1cc(Cl)ccc1OC(F)F)c1ccc([N+](=O)[O-])o1 was read as AI-2 QS mod -99*, AddAB inh 5 and E coli growth-1 1.
Screening O=C(/C=C/c1ccccc1)NCCC1=CCCCC1 returned AI-2 QS mod -86*, Tat export inh 6, AddAB inh 4, E coli growth-1 2, E coli growth-2 0.65 and phage Ecoli inh 6.
CC(NC(=S)NC1CCCCC1)C(c1cccs1)N1CCOCC1 (configuration not stated) was read as AI-2 QS mod 10, Tat export inh 3, AddAB inh 3, E coli growth-1 1, E coli growth-2 0.69 and phage Ecoli inh -2.
For Cc1cccc(NC(=S)NCc2ccc3c(c2)OCO3)c1 the results were AI-2 QS mod -10, Tat export inh -7, AddAB inh 1, E coli growth-1 2, E coli growth-2 0.66 and phage Ecoli inh 1.
Cc1cc(Nc2ccc(Cl)cc2)nc(NCc2ccccc2)n1 was read as AI-2 QS mod inconclusive, Tat export inh -9, AddAB inh 3, E coli growth-1 5, E coli growth-2 0.41* and phage Ecoli inh 4.
O=C(Nc1ccc(Cc2ccncc2)cc1)c1ccc([N+](=O)[O-])o1 was read as AI-2 QS mod inconclusive, Tat export inh -4, AddAB inh 12, E coli growth-1 13*, E coli growth-2 0.58 and phage Ecoli inh 9.
For N#Cc1ccc(-c2nc3ccc(Br)cc3c(=O)n2O)cc1 the results were AI-2 QS mod -111*, Tat export inh -2, AddAB inh -1, E coli growth-1 -2, E coli growth-2 0.65 and phage Ecoli inh -2.
Screening OC(CNCC1CCCO1)Cn1c2ccc(Cl)cc2c2cc(Cl)ccc21 (configuration not stated) returned AI-2 QS mod 9, Tat export inh 0, AddAB inh 3, E coli growth-1 0, E coli growth-2 0.55* and phage Ecoli inh 1.
Screening O=C(O)c1cc(NN=Cc2cccc3ccccc23)ccc1Cl returned E coli growth-2 0.68.
For CCc1ccc2[nH]c3nc(N/N=C/c4ccc(O)cc4O)nnc3c2c1 the results were AI-2 QS mod 7, Tat export inh -20, AddAB inh 11, E coli growth-1 11* and phage Ecoli inh 8.
Screening Cc1cc(C)nc(N=C(N)Nc2ccc(-c3ccccc3)cc2)n1 returned E coli growth-2 0.53*.
`S=C(NCc1ccco1)Nc1cc(-c2ccccc2)[nH]n1` gave AI-2 QS mod -81*, Tat export inh -1, AddAB inh 3, E coli growth-1 2, E coli growth-2 0.67 and phage Ecoli inh -11.
`O=C(CCC(=O)Nc1ccccc1)NN=Cc1ccccc1F` gave E coli growth-2 0.67.
C/C=N/NC(=O)c1cc(Br)ccc1O was read as AI-2 QS mod 6, Tat export inh -3, AddAB inh 1, E coli growth-1 0 and phage Ecoli inh 2.
COc1cccc(C2CC=C(C(=O)O)C(c3cccc(Cl)c3)N2S(=O)(=O)c2ccc(C)cc2)c1 (configuration not stated) was read as E coli growth-2 0.67.
For CC(=O)Nc1ccc(NC(=O)CCc2ccc(C)o2)cc1 the results were AI-2 QS mod 13, Tat export inh -6, AddAB inh 1, E coli growth-1 0, E coli growth-2 0.7 and phage Ecoli inh 0.
CC(=O)Nc1ccc(C(=O)OCc2ccc(Cl)c(Cl)c2)cc1 was read as AI-2 QS mod -85*, Tat export inh 1, AddAB inh 2, E coli growth-1 -3, E coli growth-2 0.68 and phage Ecoli inh 2.
`Cc1ccc2c(c1)C(=O)N1C3c4cc(Br)ccc4OCC3C(c3ccccc3)[C@]1(C)C(=O)N2` (some centres not stated) gave E coli growth-2 0.71.
Screening COc1cccc(C=NNC(=O)CN2CC(c3ccccc3)CC2=O)c1O (configuration not stated) returned E coli growth-2 0.74.
For Cc1ccc(Cc2nc(-c3ccccn3)no2)cc1 the results were AI-2 QS mod -85*, Tat export inh 7, AddAB inh -1, E coli growth-1 -1, E coli growth-2 0.7 and phage Ecoli inh 4.
CCc1ccc2c(COC(=O)C3CC(=O)N(CCc4ccccc4)C3)cc(=O)oc2c1 (configuration not stated) was read as Tat export inh 63*, E coli growth-2 0.68 and phage Ecoli inh 2.
Screening OC(CNCCC1C=Nc2ccccc21)Cn1c2ccc(Cl)cc2c2cc(Cl)ccc21 (configuration not stated) returned AI-2 QS mod 55, Tat export inh -1, AddAB inh 3, E coli growth-1 0, E coli growth-2 0.054* and phage Ecoli inh 5.
`Cc1ccc(NC(=O)CN2C(=O)NC3(CCc4ccccc43)C2=O)cc1Cl` (configuration not stated) gave AI-2 QS mod -90*, Tat export inh 3, AddAB inh 4, E coli growth-1 0, E coli growth-2 0.8 and phage Ecoli inh 4.
CC(=NNC(=S)NCc1ccccc1)c1ccccc1F was read as E coli growth-2 0.67.
Screening O=C(COc1ncnc2ccccc12)Nc1ccccc1[N+](=O)[O-] returned AI-2 QS mod 27, Tat export inh 5, AddAB inh -1, E coli growth-1 -1, E coli growth-2 0.71 and phage Ecoli inh 4.
COc1ccc(-c2cn(N=Cc3ccc(Cl)cc3Cl)c(N)n2)cc1 was read as E coli growth-2 0.7.
For NC(N)=NN=Cc1ccc(Cl)c([N+](=O)[O-])c1 the results were E coli growth-2 0.66.
`Cc1nonc1C(=O)N/N=C/c1ccc([N+](=O)[O-])o1` gave AI-2 QS mod -96*, Tat export inh -10, AddAB inh 10, E coli growth-1 8 and phage Ecoli inh 9.
COc1cc([N+](=O)[O-])ccc1NC(=O)COC(=O)C=C(C)C was read as AI-2 QS mod -23, Tat export inh inconclusive, AddAB inh 1, E coli growth-1 -1, E coli growth-2 0.7 and phage Ecoli inh 0.
`COc1ccc(C(=O)c2coc3c2C(=O)C(=O)c2ccccc2-3)cc1` gave AI-2 QS mod -92*, Tat export inh -13, AddAB inh 1, E coli growth-1 0, E coli growth-2 0.68 and phage Ecoli inh 1.
